SMILES strings stand for the structures. The campaign covered roughly 53,000 compounds. About 900 (1.7%) showed an effect of 50% or more. The entries come from a sample that favours strong results as a whole.

The subject of this test is Mycobacterium tuberculosis. Briefly: Cornell - Phenotypic assay to identify agents that inhibit growth of Mycobacterium tuberculosis. The test is classed as functional. The arrangement: scale not given: direction of the effect not stated beside the values. The following applies: 10 mM as filed; unlikely as a test dose.
With `O=C(NCc1ccco1)[C@@H]1CCO[C@@H]2CCN(c3ncccn3)C[C@@H]21.O=C(O)C(F)(F)F`, the “Percent Effect” value is given as -22.51%.

Take `Cc1ccc(CNC(C)(C)c2noc(C(C)(C)C)n2)o1`: the “Percent Effect” value is -0.4607%. In the case of `CN(C)CC1(O)CCN(C(=O)Cc2ccc3c(c2)CCC3)C1` (stereo unspecified) it was 59.81%. For `CCN(C(=O)Cc1ccc(NCc2nccn2C)cc1)c1ccccc1`, the “Percent Effect” value stood at 9.386%. For `Cc1nc(N(C)C)nc(C)c1NS(=O)(=O)c1ccc(OC(F)(F)F)cc1`, the “Percent Effect” value turned out to be 21.9%. Under `Cc1nc(C)n(CC2CCCN(Cc3cccnc3)C2)n1` (stereo unspecified) stands 6.124%; under `CN(Cc1nc(C(F)(F)F)cs1)C(=O)CCc1ccccn1`, 3.481%.

As to `Cn1cc(-c2cc(C(F)F)n3nc(CCC(=O)O)nc3n2)cn1`, the “Percent Effect” value was -6.676%.

For `Cc1cc(NC(=O)c2ccccc2Br)n(C)n1`, the “Percent Effect” value is 11.86%. Take `Cc1nc(C)c(C(=O)N2CCc3ccc(F)cc3C2C)o1` (stereo unspecified): the “Percent Effect” value is on record as 37.91%. In the case of `O=S(=O)(Nc1cnc(N2CCOCC2)nc1)c1cccc(F)c1` it was 17.36%; in that of `Cc1ccccc1CNC(=O)CNc1ccc(OC2CCOC2)cc1` (stereo unspecified), 74.57%.

`COCC1CCCN(C(=O)c2ccc(NC(=O)CC(C)C)c(C)c2)C1` (stereo unspecified): the “Percent Effect” value was determined as -1.652%. In the case of `CO[C@H]1CCN(c2nnc(C)s2)C[C@@H]1Cc1ccccc1.O=C(O)C(F)(F)F` it was 35.25%; in that of `Cc1nc(N2CCOCC2)nc2c1CCN(Cc1cccnc1)CC2.O=C(O)C(F)(F)F`, 26.93%; in that of `COC(=O)COn1c(SC)nc2ccccc2c1=O`, 75.88%. For the compound `CC(C)CN1Cc2cccc(NC(=O)Cc3ccon3)c2C1`, the “Percent Effect” value is listed as 8.389%.

For `CCc1ccccc1NC(=O)NCc1nnc(SC)n1C`, the “Percent Effect” value amounted to -6.778%. In the case of `CN(CCS(=O)(=O)c1cc(Cl)ccc1Cl)CC(N)=O` it was 108.8%; in that of `Cc1cccnc1NC(=O)CC1(Cn2cnnn2)CCCCC1`, 1.711%; in that of `Cc1nn(C)c(C)c1CN1CCCC1c1nccc(CN(C)C)n1` (stereo unspecified), -90.49%. Under `O=C(NCCc1ccccn1)c1[nH]nc2c1CCCC2` stands 20.26%; under `Cn1cc(CN(Cc2ccccn2)Cc2ccccc2Cl)cn1`, 9.224%; under `O=C(NCc1cccnc1)c1nc2c(s1)CCCN2C(=O)C1CC1.O=C(O)C(F)(F)F`, 6.625%. For the compound `Cc1cc(-c2ccc(=O)n(CCNC(=O)C3CCC3)n2)c(C)o1`, the “Percent Effect” value stood at -20.09%.

Turning to `CC(SCC(=O)N(C)CC(=O)NC1CC1)c1cc(F)ccc1F` (stereo unspecified), the “Percent Effect” value amounted to -24.27%. For the compound `Cc1ccccc1S(=O)(=O)N[C@@H]1CC[C@@H](N2CCNC(=O)C2)[C@@H]1O`, the “Percent Effect” value was 54.18%. Consider `CCNC(=O)[C@@H]1C[C@H](NC(=O)Cn2ccnc2)CN1Cc1ccsc1`, for which the “Percent Effect” value is reported as 104.2%. Under `NC(=O)C1=NC2=NS(=O)(=O)c3ccccc3N2N1Cc1ccc(Cl)cc1` stands 106.1%; under `NC(=O)Nc1cccc(Oc2ccccn2)c1`, 3.298%; under `N#Cc1cccnc1NCc1ccc(S(=O)(=O)NCC2CCCO2)cc1` (stereo unspecified), -11.22%. In the case of `c1csc(N2CCN(c3ncnc4sccc34)CC2)n1` it was 8.465%; in that of `O=C(Nc1ccccc1OCc1ccccn1)NC1CCOCC1`, 30.18%; in that of `O=c1n(Cc2ccc(F)cc2)nc2ncccn12`, -16.62%. In the case of `CCNS(=O)(=O)c1ccc2c(c1)c(=O)n(CC)c(=O)n2CC` it was 5.155%; in that of `COc1cc(C)c(S(=O)(=O)CC(=O)N(C)C(C)C)cc1OC`, 1.501%; in that of `Cc1cc(C[C@@H]2CCC[C@H]2NCc2cc(C)c(O)c(C)c2)on1.O=C(O)CC(O)(CC(=O)O)C(=O)O`, 77.55%. Turning to `Cc1ccccc1CN1CCOC(c2nccc(CN(C)C)n2)C1` (stereo unspecified), the “Percent Effect” value was -48.65%. In the case of `O=C(Cc1ccon1)Nc1cncc(Br)c1O` it was 58.04%; in that of `CCCc1nc(N[C@H]2COC[C@@H]2N2CCCCC2)c2cnn(C)c2n1`, 6.118%. In the case of `COCCN1CCO[C@H]2CN(Cc3cc[nH]n3)C[C@H]21.O=C(O)C(F)(F)F.O=C(O)C(F)(F)F` it was -6.862%; in that of `Cc1c(Br)cccc1C(=O)Nc1cc(C(N)=O)n(C)c1`, 2.948%. Under `COCCN1CCCC(c2nc(C)n3c(C)c(C)sc23)C1` (stereo unspecified) stands 6.759%; under `COC(=O)N1CCC(Nc2ccc(C#N)c(Cl)c2)C1` (stereo unspecified), 66.83%; under `O=C(c1cnccn1)N1CC(S(=O)(=O)c2ccc(Cl)cc2)C1`, 17.17%. With `CCCS(=O)(=O)N1CC(=O)N(Cc2cccc(OC)c2OC)CC(O)C1` (stereo unspecified), the “Percent Effect” value is 0.4174%.

`COCCNC(=O)c1ccoc1CN1c2ccccc2CC1C` (stereo unspecified): the “Percent Effect” value worked out at 34.19%. On to `CC(=O)Nc1nc(CN2CCn3c(C)nnc3C2)cs1`, for which the “Percent Effect” value is reported as -12.41%. Under `COc1ccccc1CN(CCCn1ccnc1)CC1CCOC1.O=C(O)CC(O)(CC(=O)O)C(=O)O` (stereo unspecified) stands 1.044%; under `CCc1ncc(CN[C@@H]2CCCN(C(C)=O)[C@H]2c2ccc(C)s2)cn1.Cl`, 15.97%; under `Cc1ccccc1CCCN1CCS(=O)(=O)CC1C` (stereo unspecified), 46.6%. In the case of `COC1(CNC(=O)c2ccoc2)CCSC1` (stereo unspecified) it was -5.057%; in that of `CN(C)C(=O)[C@@H]1CCO[C@@H]2CCN(Cc3ccc4c(c3)OCO4)C[C@@H]21.O=C(O)C(F)(F)F`, -46.82%; in that of `O=C(NCCNc1cc(-n2cccc2)ncn1)c1cccs1`, 57.48%.

As for `COc1ccc(CN2CCC3(CCCN(C)C3=O)C2)c(Cl)c1OC` (stereo unspecified), the “Percent Effect” value was 41.14%. Under `COc1ccc(F)cc1CN(CC(N)=O)C(C)C` stands -0.4736%.

With `CC(=O)N1CCOC(Cc2cccc(C(F)(F)F)c2)C1` (stereo unspecified), the “Percent Effect” value is 25.26%. In the case of `COC(=O)N1CC2(CCNCC2)c2cc(Cl)ccc21.Cl` it was 26.9%. As for `Cc1ccsc1CN(Cc1ccccn1)CC(C)C`, the “Percent Effect” value came out at -11.16%. In the case of `c1cnc(Nc2ccc(C3CCCCN3Cc3ccncc3)cn2)nc1` (stereo unspecified) it was 63.94%; in that of `CC(=O)N[C@H]1CN(S(=O)(=O)N(C)Cc2ccccc2)C[C@@H]1C1CC1`, 14.84%. Turning to `COc1ccccc1NC(=O)c1ccc(C)n1C`, the “Percent Effect” value was 27.91%. In the case of `CC(C)N(C)S(=O)(=O)N(Cc1cccs1)Cc1cccs1` it was 53.57%. Take `c1cc(CNCC2CNc3ccnn3C2)cc(OC2CCCCC2)n1` (stereo unspecified): the “Percent Effect” value stood at -14.29%.

For `COC(=O)[C@@H]1Cc2c[nH]c3cccc(c23)[C@H](CC(C)C)N1`, the “Percent Effect” value stood at 105.3%. Turning to `Cc1cc(NC(=O)NCc2nccn2C)ccc1OC(C)C`, the “Percent Effect” value is listed as 35.97%.

The record behind these values is ChEMBL document CHEMBL3988442, “University of Dundee, Small-Polar-MMV Screening Library” (2021).
